MARV entry inh: Marburg virus entry inhibition; Marburg virus pseudotype entry/binding inhibition, cell-based; Potency, µM (top dose mostly 49.2 µM), usual class: inhibitors; actives 6.5% (n = 18,000); AID 720532
LASV entry inh: Lassa virus entry inhibition; Lassa virus pseudotyped entry inhibition, cell-based qHTS; Potency, µM (series often up to 49.2 µM), actives largely listed as inhibitors; AID 720533; actives 4.1% (n = 18,000)
Of the large screens only hits and unclear results are named; the others gave an inactive call; ! = repeats disagree. Most compounds without a hit are left out; they make up all but 7.1% or so of the library. Calls come from the whole dose curve; tested in HEK293 cells.

COc1cc(C/C=C/c2ccccc2)c(OC)cc1O	none
COc1ccccc1N1CCN(CCCCNC(=O)c2ccc3ccccc3c2)CC1	none
CCOC(=O)C1=CN(CCC=C(C)C)C(=O)N(C(C)=O)C1c1ccccc1 (stereo unspecified)	none
COCCN1C(=O)NC(c2cccc(C(F)(F)F)c2)C(C(C)=O)=C1C (stereo unspecified)	none
COCCOC(=O)C1=C(C)NC(C)=C(C(=O)OC(C)C)[C@@H]1c1cccc([N+](=O)[O-])c1	none
COC(=O)C1=C(C(=O)OC)[C@@H]2N(Cc3ccccc3)c3ccccc3[C@@]23C[C@@H](C(=O)OC)N(C(=O)Nc2ccccc2F)C3=N1	none
OC(c1ccc2c(c1)CN(Cc1cccc3nccnc13)CCO2)C1CCCCC1 (stereo unspecified)	none
Cc1cc(C(=O)Nc2cccc(-c3nc(CNC(=O)c4ccccc4C(F)(F)F)c(C)o3)c2)c(C)o1	LASV entry inh inconclusive
COC[C@H]1CCCN1[C@H]1C[S+](=O)([O-])N[C@H]1COCc1ccccc1	none
COC(=O)CC(Oc1c(C)n(C)c2ccccc2c1=O)c1ccccc1 (stereo unspecified)	none
COC(=O)c1ccc(CN2C(=O)[C@]3(OCCC=C[C@@H]3C)c3c(Br)cccc32)cc1	none
Oc1cc2c(cc1O)[C@H]1c3ccccc3CN[C@H]1CC2	MARV entry inh 25µM, LASV entry inh inconclusive
Cc1cc(C)cc(C(=O)OC2C[C@H]3CC[C@@H](C2)N3C)c1 (stereo partly specified)	MARV entry inh 11µM, LASV entry inh inconclusive
Cc1ccccc1Nc1oc(-c2ccccc2)nc1C=Cc1ccccc1	none
CCN1C(=NCCc2ccc(Br)cc2)NC(c2ccccc2)C(C(=O)OC)=C1C (stereo unspecified)	MARV entry inh inconclusive
Cc1nnc(-c2ccc(C)c(-c3ccc(C(=O)NCc4ccc(Cl)cc4)cc3)c2)o1	MARV entry inh 2.8µM (no result: LASV entry inh)
C=CC(C1=CC(=O)C(OC)=CC1=O)c1ccc(OC)cc1 (stereo unspecified)	MARV entry inh inconclusive
CCC(=O)c1ccc2c(c1)N(CCCN1CCN(CCO)CC1)c1ccccc1S2	MARV entry inh 10µM, LASV entry inh 14.1µM
C#CCN(C[C@H](NC(=O)OC(C)(C)C)C(C)C)S(=O)(=O)c1ccc(Br)cc1F	none
CN1CCN(C2=Nc3cc(F)ccc3Cc3ccccc32)CC1	MARV entry inh inconclusive
CCOc1ccc2c(-c3ccnc(Nc4cc(OC)cc(C(F)(F)F)c4)n3)cnn2n1	MARV entry inh 6.28µM (no result: LASV entry inh)
CCC(=O)C[C@@H](NC(=O)OC)c1ccc(F)cc1	none
O=C1Nc2ccccc2C2(CCN(CCc3ccc(C(F)(F)F)cc3)CC2)O1	MARV entry inh 11µM, LASV entry inh inconclusive
CCC[C@H]1CN(c2ccc(Br)cc2)C(=O)[C@H]1CC(=O)Nc1ccccc1	MARV entry inh inconclusive
CNCCC(Oc1ccc(C(F)(F)F)cc1)c1ccccc1 (stereo unspecified)	MARV entry inh 7.1µM, LASV entry inh 18µM!
CN1CCN(C2=Nc3ccccc3Sc3ccc(Cl)cc32)CC1	MARV entry inh 25µM, LASV entry inh inconclusive
CC(C)CON=C1C[C@@H](O)[C@@H](O)[C@@H]2[C@H]3C(=O)N(c4ccc(F)cc4F)C(=O)[C@@H]3CC[C@@H]12	none
Nc1nc(Cl)c2ncn(C3OC(CO)C(O)C3O)c2n1 (stereo unspecified)	none
CC(=O)Nc1cccc(C#Cc2cncnc2Nc2ccc(OCc3cccc(F)c3)c(Cl)c2)c1	MARV entry inh 12.5µM (no result: LASV entry inh)
CCCCCCCCCCCCCC[n+]1ccc(C)cc1	MARV entry inh inconclusive, LASV entry inh 22µM
COC(=O)C1=C(C(=O)OC)[C@@H]2N(C)c3ccccc3[C@@]23CCC(=O)N(Cc2ccc(OC)cc2)C3=N1	none
